Assay outcomes as filed in PubChem.
Hits are enriched below; roughly 11% of the tested compounds scored in any of these assays.
NPR1 antag – Natriuretic polypeptide receptor (hNpr1) antagonism - Primary qHTS | Atrial natriuretic peptide receptor 1 (Homo sapiens), P16066 | HEK293 hNpr1 GloSensor cGMP, ANP-stimulated luminescence | Potency, µM (doses to about 46.3 µM), most hits filed as inhibitors | 1.6% of 76,000 active; calls by dose curve; further: nearly all actives have a fitted effect of over 60% in size
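Compound pre-incubated 30 min at room temperature on GloSensor-loaded HEK293 cells stably carrying hNpr1 and the pGS-40F cGMP biosensor. Stimulation uses hNppA at 0.1 nM final; luminescence is taken at baseline and 20 min post-agonist.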
NIH3T3 tox – Cytotoxic Profiling in NIH 3T3 Cell Line of Diverse Libraries Using Quantitative High-Throughput Screening; NIH 3T3 viability, CellTiter-Glo ATP luminescence, 48-72 h; Potency, µM (highest dose often 96.7 µM), hits mostly inhibitors; 4.3% of 94,000 active; AID 1345082, 2018; further: nearly all actives have a fitted effect of over 55% in size
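Cytotoxicity is measured as loss of cellular ATP: NIH 3T3 cells (400/well) are exposed to compound for 48 or 72 hr at 37 °C, then CellTiter-Glo luminescence is imaged after 10 min at room temperature.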
FLuc inh – Firefly luciferase inhibition profiling of diverse chemical library using quantitative high-throughput screening; Potency, µM (titrated, usually from 115 µM), most hits filed as inhibitors; purified P. pyralis luciferase, luminescence, biochemical; 2.5% of 76,000 active; Luciferin 4-monooxygenase (Photinus pyralis), P08659; AID 1347043, 2019; further: nearly all actives have a fitted effect of over 65% in size
Target sequence (P08659 whole entry, looked up): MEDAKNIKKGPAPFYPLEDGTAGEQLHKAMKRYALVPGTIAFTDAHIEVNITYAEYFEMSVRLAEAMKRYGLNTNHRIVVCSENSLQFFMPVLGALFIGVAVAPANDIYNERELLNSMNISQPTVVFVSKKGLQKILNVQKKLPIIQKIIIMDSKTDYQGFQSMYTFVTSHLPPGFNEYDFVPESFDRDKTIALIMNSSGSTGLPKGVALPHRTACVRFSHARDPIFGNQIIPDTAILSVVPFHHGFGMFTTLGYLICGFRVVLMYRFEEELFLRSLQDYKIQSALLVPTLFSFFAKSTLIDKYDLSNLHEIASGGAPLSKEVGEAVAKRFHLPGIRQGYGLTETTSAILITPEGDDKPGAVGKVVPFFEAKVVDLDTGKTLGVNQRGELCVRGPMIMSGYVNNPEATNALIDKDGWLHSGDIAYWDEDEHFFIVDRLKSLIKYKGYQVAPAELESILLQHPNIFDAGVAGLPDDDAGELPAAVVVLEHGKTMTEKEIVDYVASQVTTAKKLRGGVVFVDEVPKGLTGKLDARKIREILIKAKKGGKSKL
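Luminescence read by CCD imager after adding enzyme (10nM final) to wells holding compound, titrated in qHTS. Substrates 10uM each D-luciferin and ATP; buffer 50mM Tris acetate pH 7.5, 10mM Mg acetate, Tween-20, BSA.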
HEK293 tox – Cytotoxic Profiling in HEK 293 Cell Line of Diverse Libraries Using Quantitative High-Throughput Screening | AID 1345083, 2018 | Potency, µM (top dose mostly 115 µM), hits mostly inhibitors | 6.6% of 94,000 active | HEK 293 viability, ATP luminescence (CellTiter-Glo), 48-72 h; further: nearly all actives have a fitted effect of over 60% in size
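Cytotoxicity was scored by loss of ATP-coupled luminescence (CellTiter-Glo) in HEK 293 cells. Compound treatment ran 48 or 72 hr at 37 degree Celsius, 5% CO2, 95% humidity.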
Hits are given with their value; – = inactive; ? = inconclusive; · = not tested or not shown. Unless noted, the call rests on the fitted dose curve; in most records, active means well fitted curve in the direction sought with a large enough effect; inconclusive means small, poorly fitted or top-dose-only effect, or another doubt; inactive means no such curve, though single readings can be large; an effect the other way counts as inactive or inconclusive.

SMILES	NPR1 antag	NIH3T3 tox	FLuc inh	HEK293 tox
C[C@H]1CN(C(=O)C2CCCC2)C[C@@H]1c1nc(-c2ccccc2)no1	–	32µM	?	?
O=C(c1ccccc1F)N1CCC2(CC1)CC(=O)N(c1ccccc1)c1ccccc1O2	–	?	–	79µM
COc1ccc(-c2cn3cc(C(=O)N4CCCC4)nc3c(=O)n2CC2CC2)c(F)c1	–	31.6µM	–	31.6µM
Cc1ccc(C(=O)NC2CCCN(c3cc(-c4ccc(F)cc4)[nH]n3)C2)cn1 (stereo not drawn)	–	–	?	20µM
Cc1ccccc1C(=O)N1CCC[C@@H]1C(=O)N1CCCC(c2nc3ccncc3[nH]2)C1 (stereo partly drawn)	·	–	·	–
C#CCNC(=O)c1cc(-c2ccc([S+](C)(=O)[O-])cc2)nc2c1cnn2C	·	–	·	?
O=C(NCCc1ccccc1F)C1CCc2nnc(-c3ccc(F)cc3)n21 (stereo not drawn)	·	–	·	–
CCOc1ccc(-c2cc3c(=O)n(CCNC(=O)c4ccc(C)cc4)ccn3n2)cc1	–	–	–	–
COCC(=O)Nc1ccc(-c2noc([C@@H]3CCCN3CC(C)(C)C)n2)cn1	–	?	–	100µM
OCc1ccc(CN2CCC[C@H]2c2nc(-c3ccc(N4CCOCC4)nc3)no2)o1	–	–	–	?
Cn1cc(CN2Cc3c(cc(N4CCOCC4)nc3-c3cccc(F)c3)C2=O)cn1	–	?	–	89µM
O=C(Nc1ccc2c(c1)OCCO2)N1CC2(CCCCC2)CC1COc1ccncc1 (stereo not drawn)	·	–	·	–
COc1cc(-c2nc(-c3c(C)noc3C)cc3cc(C)oc23)ccn1	–	?	–	?
O=C(NC1CCN(c2cc(-c3ccc(F)cc3)[nH]n2)C1)c1cccc(Cl)c1 (stereo not drawn)	–	?	–	?
COc1ccc(-c2ccnc(N[C@H]3CO[C@H]4[C@@H]3OC[C@@H]4NS(=O)(=O)c3ccc(NC(C)=O)cc3)n2)cc1	?	?	–	40µM
CSc1ccc(-c2cccc(CN3CCC(NC(=O)Nc4ccc(Cl)cc4)CC3)c2)cc1	·	13µM	·	22µM
O=[S+]([O-])(c1cccc(C(F)(F)F)c1)N1CCN(Cc2ccccc2-c2cccnc2)CC1	·	35.5µM	·	?
CCC(=O)N1CCN(c2nc3c(s2)CC(C(=O)Nc2ccc(F)cc2C)CC3)CC1 (stereo not drawn)	–	–	–	?
CN(CCc1ccccn1)[C@@H]1[C@H](O)[C@H](CO)O[C@@H]1CN(Cc1ccc(F)cc1)Cc1ccc(F)cc1	–	50.1µM	–	35.5µM
Cc1ccc(C(=O)NC2CCN(c3cc(-c4ccccc4)[nH]n3)CC2)cc1F	–	35µM	–	?
Cc1cccc(NC(=O)Cn2cccc2-c2nc(-c3ccc4c(c3)OCO4)no2)c1	–	–	–	–
O=C(NCCn1ccn2nc(-c3ccc(F)cc3)cc2c1=O)c1cc(Cl)ccc1F	–	–	–	?
O=C1CC(NCc2cc(F)ccc2-n2cccn2)CN1Cc1cccc(F)c1 (stereo not drawn)	–	–	–	–
CCC1Oc2ccc(NC(=O)c3ccccc3)cc2CN(Cc2cc(F)cc(F)c2)C1=O (stereo not drawn)	–	?	–	14.1µM
COc1ccc(-c2cnc3[nH]cc(CC(=O)NCCN(C)C)c3c2)cc1	–	50.1µM	–	100µM
SMILES	NPR1 antag	NIH3T3 tox	FLuc inh	HEK293 tox
Cc1ccc(NC(=O)Cn2c(C)cc3nc4n(c(=O)c32)CCCCC4)cc1Cl	–	39.8µM	–	28.2µM
O=C(Cc1ccccc1)NCC1CN(Cc2cccnc2)CC12CN(c1ccccc1)C2 (stereo not drawn)	–	–	–	?
CCN1CCN(C(=O)c2ccc3oc(-c4ccncc4)nc3c2)CC1	·	–	·	–
COc1cc(OC)cc(C(=O)N2CCC(Cc3nc(-c4cccc(OC)c4)no3)CC2)c1	?	?	–	44.7µM
CC(C)Cn1c(=O)c(C(=O)N2CCC(C#N)CC2)nc2cccnc21	·	?	·	–
O=C(NCCc1ccccn1)c1c[nH]c2ncccc12	–	–	?	–
CC(=O)N1CCCN(c2ncnc3c2CN(C2CCC2)C(=O)CN3C)CC1	·	–	·	–
OC[C@@H]1O[C@H](CN(Cc2cccc(Cl)c2)Cc2cccc(Cl)c2)[C@H](N2CCN(c3ccccn3)CC2)[C@@H]1O	–	?	–	?
Clc1cccc(CN2CC[C@H](c3nc4ccccc4o3)C2)c1	–	–	–	?
O=C(CC(c1ccccc1)c1cn(Cc2ccccc2)c2ccc([N+](=O)[O-])cc12)N1CCOCC1 (stereo not drawn)	?	?	–	?
CCOC(=O)C1CCCN(C(=O)C2CCc3nnc(CNC(=O)NC(C)(C)C)n32)C1 (stereo not drawn)	·	–	·	–
Cc1cccc(C)c1CN1CC2(COCC1=O)CN(c1ccc(C(F)(F)F)cn1)C2	–	89.1µM	–	?
COc1ccc(NC(=O)N2CCCC(Cc3noc(-c4cnccn4)n3)C2)cc1 (stereo not drawn)	–	–	–	–
COc1ncccc1-c1nccc2c(=O)cc(-c3ccncc3)oc12	–	28µM	–	–
O=C(Nc1cccc(C(F)(F)F)c1)c1nc2c(o1)CCN(Cc1cccc(F)c1)CC2	?	?	?	50µM
Cc1nn(-c2ccccc2)c2c1C(C(C)C)N(C1CCN(C(=O)C3CCCC3)CC1)C2=O (stereo not drawn)	·	?	·	–
Cc1ccc2c(n1)OC(Cn1cccc1)CN(CCC1=CCCCC1)C2=O (stereo not drawn)	·	?	·	89.1µM
CCOC(=O)C1CCN(C(=O)c2cn3ccnc(-c4ccc(OC)cc4)c3n2)CC1	–	?	–	79.4µM
COc1ccc(C(=O)N2CCn3c(nn(-c4ccc(C(F)(F)F)cc4)c3=O)C2)cc1	·	–	·	–
COC(=O)CNC(=O)c1ccc2nc(-c3ccncc3)oc2c1	·	–	·	–
O=C(NC1CC1)c1ccccc1OC1CN(Cc2ccc(F)c(F)c2)C1	–	?	–	?
O=C(C1CCCO1)N1CCc2c(n(Cc3ccccc3)n(-c3ccccc3)c2=O)C1 (stereo not drawn)	–	31.6µM	–	–
O=C(NCc1cccc(Cl)c1)C1CCN(c2nc3ncccc3o2)CC1	·	–	·	–
O=C(C1CC1)N1CCN(c2ccc3nnc(C4CC4)n3n2)CC1	·	?	·	–
CC(=O)Nc1ccc(-c2ccc(=O)n3c2[C@@H]2C[C@@H](CN(C(=O)Nc4cccc(C#N)c4)C2)C3)cc1	–	–	–	32µM
SMILES	NPR1 antag	NIH3T3 tox	FLuc inh	HEK293 tox
c1ccc(-c2cc3c(cn2)CN(Cc2c[nH]c4ccccc24)CCN3)cc1	–	?	?	45µM
CSCCNC(=O)C1CCN(c2nc3ncccc3o2)CC1	·	–	·	–
CN(C)c1ccc2nnc(-c3cc(C(=O)Nc4cccc(Cl)c4)ccn3)n2n1	–	7.94µM	–	–
CCOC(=O)C(Cc1cccc(N2CCN([S+](=O)([O-])c3c(Cl)cccc3Cl)CC2)c1)OC (stereo not drawn)	·	?	·	20µM
COc1ccc([C@H]2C[C@@H](O)[C@@H](O)[C@@H]2NC(=O)c2c(-c3ccccc3)noc2C)cc1	–	?	–	–
CC1=C[C@@H](CNC(=O)C2CCCCC2)[C@H](C(C)C)C[C@H]1Cc1nc2c(C)cccc2[nH]1	–	25µM	–	?
COc1cccc(CN2CC(Oc3ccccc3C(=O)NCc3ccccc3)C2)c1	–	35.5µM	–	39.8µM
